PubChem BioAssay AID887 (National Center for Advancing Translational Sciences (NCATS), 2007)
“And” between values parts separate entries of the source, which are not always exact repeats. Equal entries are not always repeated. The campaign covered roughly 74,000 compounds. About 1,100 (1.5%) were called active. Entries that show only a call come without a potency. Another 5% or so got no clear call; they are omitted. Calls come from the whole dose curve; as a rule, active = well fitted inhibition curve with a large enough effect; inconclusive = small, poorly fitted or top-dose-only effect; inactive = no such curve, though single readings can be large or run the other way. Only a selection was taken, and actives are over-represented in it overall. Non-standard residues stand in square brackets, D forms with d. Residues, ends and D or L forms follow the SMILES beside them. Groups on a side chain read outwards from the residue. *: point of attachment. X2 = CCC(C)C(N)C1=NC(C(=O)*)CS1; Orn = NCCC[CH](N)C(=O)O
Note: nearly all actives have a fitted effect of over 55% in size.
Potency is the fitted concentration of half-maximal effect.

Each compound was assayed against Polyunsaturated fatty acid lipoxygenase ALOX15 (Homo sapiens) (UniProt P16050) (assay: qHTS Assay for Inhibitors of 15-hLO (15-human lipoxygenase)). Details: purified 15hLO-1, xylenol orange hydroperoxide absorbance; series mostly up to 57.1 µM.
Sequence of Polyunsaturated fatty acid lipoxygenase ALOX15 (Homo sapiens) (P16050 whole entry, looked up): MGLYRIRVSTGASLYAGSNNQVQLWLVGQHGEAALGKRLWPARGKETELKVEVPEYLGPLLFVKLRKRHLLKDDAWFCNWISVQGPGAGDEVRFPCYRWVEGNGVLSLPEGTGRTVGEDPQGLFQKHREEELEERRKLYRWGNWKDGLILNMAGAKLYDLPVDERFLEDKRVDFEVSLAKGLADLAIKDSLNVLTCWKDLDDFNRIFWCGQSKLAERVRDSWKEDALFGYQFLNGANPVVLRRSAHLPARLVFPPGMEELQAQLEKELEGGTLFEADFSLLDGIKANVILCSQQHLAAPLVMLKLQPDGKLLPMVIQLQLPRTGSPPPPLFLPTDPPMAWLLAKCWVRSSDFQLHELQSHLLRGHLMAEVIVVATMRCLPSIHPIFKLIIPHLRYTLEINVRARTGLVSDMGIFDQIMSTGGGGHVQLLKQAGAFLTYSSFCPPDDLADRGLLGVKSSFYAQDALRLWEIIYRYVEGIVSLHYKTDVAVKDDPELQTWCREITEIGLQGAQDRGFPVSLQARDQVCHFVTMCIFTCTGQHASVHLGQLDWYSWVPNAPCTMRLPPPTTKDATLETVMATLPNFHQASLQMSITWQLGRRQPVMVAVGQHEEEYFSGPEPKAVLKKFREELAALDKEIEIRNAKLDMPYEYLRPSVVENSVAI
Summary of the method: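 Hydroperoxide formed from arachidonic acid (50 uM) by purified human 15hLO-1 (40 nM) oxidizes ferrous iron, and the ferric-xylenol orange complex is read at 573 versus 405 nm. Compounds were preincubated 15 min; reaction ran 6 min at room temperature.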
For `Cc1cccc(Br)c1`, the activity change, negative = inhibition was “inactive”. `CCOC(=O)Cn1c(N)c(C(=O)OC)sc1=S` was tested, and the activity change, negative = inhibition was “inactive”. With `O=C(NCc1ccccn1)c1cc2ccccc2oc1=O` the activity change, negative = inhibition was “inactive”. `O=C(O)c1ccc(Cl)c(S(=O)(=O)Nc2ccccc2Cl)c1` was tested, and the activity change, negative = inhibition was “inactive”. With `Cc1ccnc(-n2sc3ccccc3c2=O)n1` the Potency was 20 µM (active). For `CCC(C)C(N)C1=NC(C(=O)NC(CC(C)C)C(=O)NC(CCC(=O)O)C(=O)NC(C(=O)NCCCCC2NC(=O)C(CC(N)=O)NC(=O)C(CC(=O)O)NC(=O)C(Cc3cnc[nH]3)NC(=O)C(Cc3ccccc3)NC(=O)C(C(C)CC)NC(=O)C(CCCN)NC2=O)C(C)CC)CS1` (stereo not drawn) (cyclo(DNK([Ile-Glu-Leu-X2])[Orn]IFH); configuration not given here), the activity change, negative = inhibition was “inactive”. With `CN(C(=O)CN(CCO)CC(=O)N(C)C(C)(C)Cc1ccccc1)C(C)(C)Cc1ccccc1` the activity change, negative = inhibition was “inactive”. In the case of `O=C1NS(=O)(=O)c2ccccc21`, the activity change, negative = inhibition is reported as “inactive”. `Nc1ncnc2c1ncn2C1CC(O)C(CO)O1` (stereo not drawn) was tested, and the activity change, negative = inhibition was “inactive”. With `COC(=O)[C@@H]1CC[C@H](C)[C@@H](c2ccc(C)cc2)N1C(=O)c1ccc(/C=N\O[C@@H](C)c2cn([C@H](CO)Cc3ccccc3)nn2)cc1` the activity change, negative = inhibition was -7.8% [at 11.4 µM] (inactive) and 0.419% [at 11.4 µM] (inactive). `CCn1c(SCC(=O)Nc2nc3ccc(OC)cc3s2)nnc1-c1ccoc1C` was tested, and the activity change, negative = inhibition was “inactive”. `CC(C)=CC1C(C(=O)O)C1(C)C` (stereo not drawn) was tested, and the activity change, negative = inhibition was “inactive”. For `Cc1nnc(SCC(=O)N2CCc3ccccc32)n1-c1ccccc1`, the activity change, negative = inhibition was “inactive”. `CC(C)[C@H]1CC[C@@H](C)C[C@H]1O` was tested, and the activity change, negative = inhibition was “inactive”. With `Cc1ccc2nc(CC(=O)c3ccc4ccccc4c3)c(=O)[nH]c2c1` the activity change, negative = inhibition was -4.04% [at 11.4 µM] (inactive). `Cc1cccn2c(=O)c3cc(C(=O)NCc4ccccn4)n(C)c3nc12` was tested, and the activity change, negative = inhibition was “inactive”. `O=C(Oc1cc(OC(=O)c2ccccc2)c2c(c1)OC(c1ccc(OC(=O)c3ccccc3)c(OC(=O)c3ccccc3)c1)[C@@H](OC(=O)c1ccccc1)C2)c1ccccc1` (stereo partly drawn) was tested, and the activity change, negative = inhibition was “inactive”. For `COC1[C@H](OC(N)=O)C(O)[C@H](Oc2ccc3c(O)c(NC(=O)c4ccc(O)c(CC=C(C)C)c4)c(=O)oc3c2C)OC1(C)C` (stereo partly drawn), the activity change, negative = inhibition was “inactive”. In the case of `CC1=C(/C=C/C(C)=C/C=C/C(C)=C/C=C/C=C(C)/C=C/C=C(C)/C=C/C2=C(C)CCCC2(C)C)C(C)(C)CCC1`, the activity change, negative = inhibition is reported as “inactive”. With `C[C@@H](c1ccccc1)N1C(=O)[C@H]2[C@H]3[C@H](O)[C@H](O)C/C(=N/OC[C@@H](O)COCc4ccco4)[C@@H]3CC[C@@H]2C1=O` the activity change, negative = inhibition was 0.315% [at 11.4 µM] (inactive). For `COc1ccc(C(=O)NC(=O)CSc2nnc(-c3ccco3)n2-c2ccccc2)cc1`, the activity change, negative = inhibition was “inactive”. In the case of `CCCc1nc2c(C)cc(-c3nc4ccccc4n3C)cc2n1Cc1ccc(-c2ccccc2C(=O)O)cc1`, the activity change, negative = inhibition is reported as “inactive”. In the case of `CCC(CCC(C)C1CCC2C3CC=C4CC(O)CC[C@@]4(C)C3CC[C@@]12C)C(C)C` (stereo partly drawn), the activity change, negative = inhibition is reported as “inactive”. `CCN(CC)c1ccc2oc(=O)c(C)nc2c1` was tested, and the Potency was 25.1 µM (active). For `CC1(C)OC2CC3C4CCC5=CC(=O)CCC5(C)C4(F)C(O)CC3(C)[C@]2(C(=O)CCl)O1` (stereo partly drawn), the activity change, negative = inhibition was “inactive”. In the case of `CO[C@H]1COC(=O)[C@@H](OCc2ccccc2)/C=C\[C@H](C)[C@@H](OC)COC(=O)[C@H](OCc2ccccc2)/C=C\[C@@H]1C`, the activity change, negative = inhibition is reported as -2.96% [at 11.4 µM] (inactive). In the case of `CC(C)(O)CCC(O)[C@@](C)(O)C1CC[C@]2(O)C3=CC(=O)C4CC(O)C(O)C[C@]4(C)C3CC[C@]12C` (stereo partly drawn), the activity change, negative = inhibition is reported as “inactive”. For `CCC(C(=O)NC1CCCC1)N(C(=O)c1snc(C(N)=O)c1N)c1ccc2c(c1)OCCO2` (stereo not drawn), the Potency was 25.1 µM (active). With `CCCN(C/C=C\I)[C@@H]1CCc2cccc(O)c2C1` the activity change, negative = inhibition was “inactive”. With `CCC1=C/C(=C\c2ccc3c(c2)OCO3)C(=O)S1` the Potency was 25.1 µM (active). With `C/C(CCN1CCCCc2nc(C)c(C)cc21)=N\O[C@@H](C)c1cn([C@@H]2COC[C@@H]2O)nn1` the activity change, negative = inhibition was 3.97% [at 11.4 µM] (inactive). For `CCOC(=O)c1cccc(NC(=O)CCn2nnc3ccccc32)c1`, the activity change, negative = inhibition was “inactive”. For `C=CCn1c(=O)c2ccccc2n2c(SCC(=O)N3CCCc4ccccc43)nnc12`, the activity change, negative = inhibition was “inactive”. In the case of `COc1ccc(OCc2ccc(-c3nc4ccccc4c(=O)n3N)o2)cc1`, the activity change, negative = inhibition is reported as “inactive”. With `CCCCn1c(SCC(=O)NCC2CCCO2)nc2ccc(N3CCOCC3)cc2c1=O` (stereo not drawn) the Potency was 12.6 µM (active). `CCOc1ccc2[nH]c(=O)c(CN(Cc3nnnn3CCc3ccccc3)CC3CCCO3)cc2c1` (stereo not drawn) was tested, and the activity change, negative = inhibition was “inactive”. `O=C(Nn1cnc2ccccc2c1=O)c1ccc(F)cc1Cl` was tested, and the activity change, negative = inhibition was “inactive”. With `COc1cccc([C@H]2Oc3ccc(OC)cc3/C(=N\OCC[C@@H]3C=C[C@H](OC(C)=O)[C@H](COC(C)=O)O3)[C@@H]2O)c1` the activity change, negative = inhibition was 7.41% [at 11.4 µM] (inactive). With `CCCCc1nc2ccccc2c(NC(=O)CN2CCN(C)CC2)c1CCC` the Potency was 15.8 µM (active). For `CO/N=C\[C@@H](C)[C@H](OCc1ccccc1)C(C)C`, the activity change, negative = inhibition was 6.43% [at 11.4 µM] (inactive). For `COC(=O)C1=C(C)N(Cc2ccccc2)C2=C3C(=O)N(c4ccccc4)C(=O)C3[C@@](O)(C(=O)OC)C(=O)N2C1c1ccccc1` (stereo partly drawn), the activity change, negative = inhibition was 4.96% [at 11.4 µM] (inactive) and 4.92% [at 11.4 µM] (inactive). In the case of `COCCCNC(=O)CSc1nc2ccc(N3CCOCC3)cc2c(=O)n1CCc1ccccc1`, the activity change, negative = inhibition is reported as “inactive”. `O=C1C[C@@H](O)[C@@H](O)[C@H]2[C@@H]3C(=O)N(Cc4ccc5c(c4)OCO5)C(=O)[C@@H]3CC[C@H]12` was tested, and the activity change, negative = inhibition was 6.76% [at 11.4 µM] (inactive) and -0.286% [at 11.4 µM] (inactive). With `Cc1csc(-c2nc3ccccc3n2C)n1` the activity change, negative = inhibition was “inactive”. With `Oc1cc(O)c2c(c1)OC(c1ccc(O)c(O)c1)C(O)C2` (stereo not drawn) the Potency was 12.6 µM (active). In the case of `C[C@@H]1O[C@@H](OC[C@H]2O[C@@H](Oc3c(-c4cccc(O)c4O)oc4cc(O)cc(O)c4c3=O)[C@H](O)[C@@H](O)[C@@H]2O)[C@H](O)[C@H](O)[C@H]1O`, the activity change, negative = inhibition is reported as “inactive”. With `CC(C)C(N)C(=O)OCCOCn1cnc2c(=O)[nH]c(N)nc21` (stereo not drawn) the activity change, negative = inhibition was “inactive”. In the case of `CC(=O)N1CCN(c2ccc(NCc3ccc(C(C)C)cc3)cc2)CC1`, the Potency is reported as 12.6 µM (active). For `C=C(C)C1CC=C(C)C(O)C1` (stereo not drawn), the activity change, negative = inhibition was “inactive”. `CN1CC(=O)N=C1N` was tested, and the activity change, negative = inhibition was “inactive”. With `O=C(NCc1ccccn1)c1ccc2nc(-c3ccco3)c(-c3ccco3)nc2c1` the Potency was 3.16 µM (active). `O=C(c1ccco1)N1CCC2(CC1)CCN(c1ncccn1)CC2` was tested, and the activity change, negative = inhibition was “inactive”. With `CO[C@H]1COC(=O)CCC[C@@H](C)[C@H](OC)COC(=O)[C@@H](C)NC(=O)C/C=C\[C@@H]1C` the activity change, negative = inhibition was -1.39% [at 11.4 µM] (inactive).
